Drawing on PubChem BioAssay (NCI), this text covers growth for nine molecules.

Each structure is given as a SMILES string. This is part of a sample that, as a whole, favours compounds with a hit. Of some 83,000 tested, about 20% had one in any assay.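 A percent growth of 40 corresponds to 60% growth inhibition; 0 means no net growth; -100 means all cells died. Active threshold: below 10.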 A number with no mark means an inactive call. Calls of active or inactive are those of the source.

Common to all, as to experiment: NCI-60 one-dose screen, 48 h (100 = growth as untreated, 0 = no growth, -100 = all killed)
Conditions in all cases: 10 µM unless noted

Assay [1] relates to RPMI-8226 leukemia.
For assay [2], the system named is OVCAR-8 ovarian.
The subject of assay [3] is OVCAR-5 ovarian.
For assay [4], the system named is OVCAR-4 ovarian.
In assay [5] the test system is SK-OV-3 ovarian.
Assay [6] deals with IGROV1 ovarian.
The subject of assay [7] is OVCAR-3 ovarian.
The subject of assay [8] is HS 578T breast.
Assay [9] deals with NCI/ADR-RES ovarian.
Assay [10] deals with BT-549 breast.
Assay [11] has as its system MDA-MB-435 melanoma.
The test system of assay [12] is SW-620 colon.
Assay [13] has as its system MCF7 breast.
Assay [14] deals with HCT-116 colon.
Assay [15] relates to HCC-2998 colon.
Assay [16] deals with KM12 colon.
Assay [17] relates to T-47D breast.
For assay [18], the system named is SR leukemia.

Regarding `Cc1nc2ccc(C(=O)NCc3cc(C(=O)O)c(C)o3)cc2nc1C`, the growth in assay [1] was 108%; in assay [2] it was 96.6%; in [3], 99.7%; in assay [4], 95.4%; in [5], 80.2%; in [6], 106%. The growth in [7] is 101%; in assay [8], 96.8%; in assay [9] it was 106%; in [10], 96.1%; in [11], 96.2%; in [12], 99.3%. In addition, the growth is 101% in assay [13], 95.5% in assay [14], 98% in assay [15] and 92.3% in [16].

Take `COC(=O)c1ccc2oc(NC(=O)c3ccc(N4CCOCC4)c([N+](=O)[O-])c3)nc2c1`: the growth in assay [1] is 93.3%; in assay [2], 99%; in assay [3], 92.8%; in assay [4], 91%; in assay [5] it was 89.8%; in assay [6], 99.9%. Also, the growth in assay [7] is 107%; in [8], 96.9%; in [9], 103%; in assay [10], 95.7%; in [11], 107%; in assay [12] it was 100%. The growth in assay [13] is 94.1%; in [14], 93%; in assay [15], 105%; in [16] it was 102%.

As for `COc1ccc(-c2nc3sccn3c2/C=C/C(=O)c2c[nH]c3ccccc23)cc1`, the growth was 154% in [1]; 63.9% in assay [2]; 63.5% in [3]; 42.6% in [4]; 79.6% in assay [5]; 79.2% in assay [6]. The growth in assay [7] was 68.1%; in [8], 74.9%; in assay [9], 59.1%; in [17], 56.1%; in assay [10], 59.1%; in assay [11], 88.9%. In addition, the growth in assay [12] was 100%; in assay [13], 69.8%; in [14], 69.5%; in assay [15], 67.4%; in assay [16], 76.8%.

In the case of `C=C1C(=O)O[C@H]2[C@H]1CC/C(COC(=O)/C=C/C(=O)NCc1ccc(Cn3c(=O)sn(-c4ccccc4)c3=O)cc1)=C\CC[C@@]1(C)O[C@@H]21`, the growth in assay [1] was -32.6% (active); in [2], -0.571% (active); in [3] it was 35.4%; in [4] it was 25.7%; in [5], 75.8%; in assay [6], -25.5% (active). Also, the growth was -77.5% (active) in assay [7]; 77.8% in assay [8]; 94.1% in assay [9]; -3.27% (active) in assay [10]; -26.6% (active) in assay [11]; -64.5% (active) in [12]. Also, the growth in assay [13] is 5.01% (active); in assay [14], -79.1% (active); in assay [15] it was 54.4%; in assay [16], 49.1%.

As for `CS(=O)(=O)c1ccc(-c2[nH]c3ccc(F)cc3c2/C=N/O)cc1`, the growth was 90.4% in [1]; 90.3% in assay [2]; 91.4% in [3]; 97.1% in [4]; 69.8% in [5]; 89.9% in assay [6]. In addition, the growth in assay [7] was 99.8%; in assay [8], 92.2%; in assay [9], 107%; in assay [10], 91%; in assay [11] it was 99.6%; in [12], 110%. The growth in assay [13] is 82.9%; in assay [14] it was 87.9%; in [15], 110%; in assay [16], 101%.

Regarding `O=S(=O)(NCCNc1cc(-c2c(-c3cccc(O)c3)nc3sccn23)ccn1)c1ccc(Br)cc1`, the growth is 38.1% in [1]; 47.5% in assay [2]; 109% in assay [3]; 43.1% in assay [4]; 73.7% in [5]; 47.4% in assay [6]. The growth in assay [7] was 60.3%; in assay [8], 59.1%; in assay [9], 80.4%; in [17], 23.8%; in assay [10], 55.2%; in assay [11], 26.1%. The growth is 76.8% in assay [12]; 37.4% in assay [13]; 47.9% in assay [14]; 95.3% in assay [15]; 51.3% in [16].

For `Cc1c(C(=O)O[C@H]2[C@@H]3[C@H](C)CC[C@H]3[C@]3(C)O[C@@]2(C2CCCCC2)C[C@H]3OC(=O)CO)ccc2ccccc12`, the growth in assay [1] was -40.7% (active); in [2], 28.6%; in assay [3], 61.1%; in assay [4], 39.4%; in assay [5], 62.6%; in [6] it was 63.3%. For the same molecule, the growth in [7] is 29.3%; in [8], -29.6% (active); in [9], 8.05% (active); in assay [10] it was 33.4%; in [11], 39%; in assay [12], 18.7%. Moreover, the growth in [13] is 3.27% (active); in [14], 3.42% (active); in assay [15] it was 5.5% (active).

Consider `NC(=O)c1c(NC(=O)c2ccc(C(F)(F)F)cc2Cl)sc2c1CCC(=O)C2`, for which the growth in assay [1] was -22.7% (active); in assay [2], 10.2%; in assay [3], -41.9% (active); in [4] it was -74.7% (active); in [5], -6.73% (active); in assay [6], -39.2% (active). Also, the growth in assay [7] is -57.4% (active); in [8] it was -7.87% (active); in [9], -13.9% (active); in [17] it was -21.2% (active); in assay [10], -33.2% (active); in assay [11], -42% (active). For the same molecule, the growth in assay [12] is -49.7% (active); in [13], 5.41% (active); in assay [14] it was -56.9% (active); in assay [15], -6.6% (active); in assay [16] it was -56.7% (active).

Regarding `COC1=CC(c2ccc[nH]2)=N/C1=C\c1[nH]c(C)c(C(=O)OCCn2cc(CCC[C@@H]3Cc4cc(O)ccc4C4CC[C@]5(C)[C@@H](O)CC[C@H]5C43)nn2)c1C` (stereo partly drawn), the growth in assay [18] was 23.8%; in assay [3], 88.9%; in assay [5], 92.4%; in assay [6] it was 95.7%; in assay [7], 85.5%; in assay [8] it was 65.1%. The growth in assay [9] is 83.2%; in [17] it was 102%; in assay [11] it was 80%; in [13] it was 96%; in assay [14], 81.6%; in assay [15], 85.7%. Also, the growth in assay [16] was 66.9%.
